# A selection: hits, their analogues and other compounds. The true share with any hit is near 22%.
# CYP2C19 activ – cytochrome P450 2C19 (human) activation; activation factor at 5 µM; 96,000 tested, under 10 active; recombinant CYP2C19, luciferin-H EGE luminescence; active compounds read high; 0 = fully inhibited enzyme, 1 = untreated enzyme; P33261;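 active = activation factor of at least 2 at 5 µM in the primary screen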
# Target sequence (P33261 whole entry, looked up): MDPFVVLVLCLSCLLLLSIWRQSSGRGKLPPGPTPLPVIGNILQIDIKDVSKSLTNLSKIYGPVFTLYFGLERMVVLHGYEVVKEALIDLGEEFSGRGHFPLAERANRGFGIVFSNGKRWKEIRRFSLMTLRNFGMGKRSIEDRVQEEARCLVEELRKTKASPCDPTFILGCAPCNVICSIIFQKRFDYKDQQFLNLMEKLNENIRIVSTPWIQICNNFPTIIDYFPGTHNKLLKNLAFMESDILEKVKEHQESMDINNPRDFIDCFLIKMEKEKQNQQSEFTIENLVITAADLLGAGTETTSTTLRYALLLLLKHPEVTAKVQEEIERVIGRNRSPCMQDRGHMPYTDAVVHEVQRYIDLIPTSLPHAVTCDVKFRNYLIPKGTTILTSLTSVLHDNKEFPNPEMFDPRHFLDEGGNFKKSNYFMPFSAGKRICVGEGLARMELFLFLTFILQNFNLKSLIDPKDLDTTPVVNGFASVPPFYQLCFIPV
# CYP2C9 inhib – blocks human cytochrome P450 2C9. P11712. CYP2C9 Supersomes, luciferin-H conversion, luminescence. inhibition, % at 5 µM. actives 20% (n = 96,000). AID 777;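 active = blocking of liver enzyme CYP2C9 beyond about 50% at 5 µM, limit read from the data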
# Measles CPE – protection of cells from measles virus; Measles virus-infected cells, CPE protection, absorbance; protection (pct of control), % at 4 µM; actives 1.5% (n = 140,000); in the data active = protection mostly above about 24%, no sharp cut-off; inactive = mostly below about 26%
# CYP2C19 inhib – blocks human cytochrome P450 2C19; P33261; CYP2C19 Supersomes, luciferin-H EGE luminescence, 30 min; inhibition, % at 5 µM; actives 21% (n = 96,000); AID 778;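 active = CYP2C19 inhibition above a set limit at 5 µM in the primary screen, cut at about 50% in these data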
# CYP2C9 act – increases human cytochrome P450 2C9 activity; P11712; recombinant CYP2C9, luciferin-H conversion, luminescence; active compounds read high; factor 1 = untreated enzyme, 0 = blocked; actives 1.4% (n = 96,000); activation factor at 5 µM;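 active = activation factor of 2 or more for CYP2C9 at a 5 µM dose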
# Hits are given with their value; . = inactive; / = no result shown.
SMILES,CYP2C19 activ,CYP2C9 inhib,Measles CPE,CYP2C19 inhib,CYP2C9 act
COc1ccc(C(=O)Nc2cccc(-c3nc4ncccc4o3)c2C)cc1,.,64,.,.,.
O=C(CCN1C(=O)c2ccccc2C1=O)Nc1ccc(S(=O)(=O)NC2=NCCCCC2)cc1,.,.,.,.,.
Cc1cc(NC(=O)c2cc(C)on2)n(-c2ccccc2)n1,/,/,.,/,/
Cc1cc(C)c(C2C(C#N)=C(N)Oc3n[nH]c(C)c32)cc1CN1CCCC1 (configuration not stated),.,.,.,.,.
COc1cccc(C2C(C(=O)Nc3nc4ccccc4s3)=C(C)NC3=C2C(=O)CC(C)(C)C3)c1OC (configuration not stated),.,.,.,.,.
Cc1ccc(C2NC(c3ccc(C)cc3)C(C)C(=NO)C2C)cc1 (configuration not stated),.,51,.,93,.
COC(=O)Nc1ccc(S(=O)(=O)N2CCC(C)CC2)cc1,.,.,.,.,.
CCCCCN(C(=O)CN(C)Cc1ccc(OC)cc1OC)c1c(N)n(CCCC)c(=O)[nH]c1=O,.,.,.,.,.
COCC(C)NCc1ccccc1C (configuration not stated),.,80,.,.,.
CCC(C)Oc1cccc(OCCCCN2C(=O)NC(C)(C)C2=O)c1 (configuration not stated),.,59,.,72,.
O=C(Cn1nnc(-c2ccccc2NC(=O)c2cccs2)n1)Nc1ccccc1,.,76,.,.,.
CCC(C)NC(=O)c1ccccc1NC(=O)C(C)N(c1ccccc1)S(C)(=O)=O (configuration not stated),.,.,.,59.2,.
COc1ccc(-c2nnc(CSc3nc4ccccc4c(=O)n3C)o2)cc1OC,.,86.3,.,80.2,.
COCCn1c(SCC(=O)Nc2cccc(C(=O)OC)c2)nc2ccccc2c1=O,.,56,/,.,.
CCCOP(=O)(c1ccc(N(C)C)cc1)C(O)c1ccncc1 (configuration not stated),.,.,.,.,.
COCCn1ccc(O)c(Cc2ccc(Cl)cc2)c1=O,.,.,.,.,.
Cc1ccc(C2(O)CN(c3ccccc3C)C3=[N+]2CCS3)cc1 (configuration not stated),/,/,.,/,/
CSc1nnc(Cc2sc(-c3ccccc3)nc2-c2ccccc2)o1,.,99.7,.,88.9,.
CC(=O)Nc1ccc(NC(=O)C(C)OC(=O)CCC(=O)c2ccc(F)cc2)cc1 (configuration not stated),.,69,.,72,.
O=C(COC(=O)c1ccc(S(=O)(=O)Nc2ccccc2)cc1)NCCN1C(=O)CSC1=O,.,81.4,.,61.7,.
CCN(C(=O)COC(=O)c1cc2ccccc2cc1O)C1CCS(=O)(=O)C1 (configuration not stated),.,.,.,.,.
Cc1n[nH]c(C)c1C(=O)CC1(O)C(=O)N(CCc2ccccc2)c2ccc(Cl)cc21 (configuration not stated),.,95,.,99,.
CCOc1cc(S(=O)(=O)n2c(C)nc3ccccc32)ccc1F,.,85.6,.,99.0,.
CCOC(=O)N1CCN(Cc2c(F)cccc2Cl)CC1,.,.,.,.,.
CCCC(=O)c1cc(F)c(N2CCOCC2)cc1C,.,.,.,53.4,.
SMILES,CYP2C19 activ,CYP2C9 inhib,Measles CPE,CYP2C19 inhib,CYP2C9 act
C#CCSc1nnc(-c2ccccc2)c(=O)[nH]1,.,56,.,.,.
CCOC(=O)c1cnc(-n2cc(C)cn2)nc1NCc1ccc2c(c1)OCO2,.,.,.,.,.
CSCCC(NS(=O)(=O)c1ccc(Cl)cc1)C(=O)OCC(=O)NC12CC3CC(CC(C3)C1)C2 (configuration not stated),.,60.6,.,.,.
Cc1cc(NC(=O)CSc2cn(CCNC(=O)c3ccc(Cl)cc3)c3ccccc23)no1,.,.,.,.,.
CC(=O)NC1(c2ccccc2)CCN(c2nc(C)cc(C)n2)CC1,.,96.6,.,93.3,.
CCc1nc(SCc2nc3ccccc3[nH]2)c2oc3ccccc3c2n1,.,98,.,100,.
Nc1nonc1-c1noc(CCCCCN2C(=O)c3ccccc3C2=O)n1,.,.,.,.,.
O=C(CN1C(=O)CCSc2ccccc21)Nc1cccc(F)c1,.,66.7,.,78.4,.
O=C(CN1N=C(c2ccccc2)CCC1=O)NCCN1CCc2ccccc2C1,/,/,.,/,/
COc1ccc(C2CC(=O)c3ccccc3O2)cc1 (configuration not stated),/,/,.,/,/
CCCC(c1nnnn1CS(=O)(=O)c1ccc(C)cc1)N1CCN(c2ccccc2)CC1 (configuration not stated),.,61.6,.,.,.
C=CCNC(=S)N1CCC(C(=O)c2ccc(OC)cc2)CC1,.,.,.,.,.
COc1ccc(Br)cc1CNC(=O)CCc1nc(-c2ccccc2F)no1,.,57,.,65,.
COCCNC(=O)c1ccccc1NC(=O)c1ccc(Cl)c(S(=O)(=O)Nc2ccc(C)cc2C)c1,.,81.1,.,.,.
CC(=O)Nc1ccc(N(C)S(C)(=O)=O)cc1,.,.,39,.,.
Cc1cccc(-c2noc(CCC(=O)Nc3ccccc3)n2)c1,.,75,.,92,.
COC(=O)c1sccc1NC(=O)c1ccc(Cl)s1,.,.,.,.,.
COc1ccc(NC(=O)c2nc3nc(C)cc(C(F)F)n3n2)cc1OC,.,.,.,.,.
COc1ccc(/C=C2\N=C(SC)N(C)C2=O)cc1,.,.,.,52.1,.
CCC(C(=O)Nc1nc(C)cs1)c1ccccc1 (configuration not stated),.,.,.,.,.
COc1ccc(CNC(=O)CCCCCn2c(SCC#N)nc3cc4c(cc3c2=O)OCO4)cc1,.,94,.,.,.
CCC(C)NS(=O)(=O)c1ccc(OCC(=O)NCc2ccco2)cc1 (configuration not stated),.,.,.,.,.
CC(C)Sc1cc(N2CCCC2)nc(-c2ccccc2)n1,.,.,/,.,.
COc1ccccc1C(=O)NC(CCSC)C(=O)OCC(=O)NC(=O)NCc1ccco1 (configuration not stated),.,97,.,.,.
COc1cccc(C(CC(=O)NCc2ccco2)NS(=O)(=O)c2ccc(C)cc2)c1OC (configuration not stated),.,.,.,81,.
O=C(Nc1ccccc1C(=O)N1CCCC1)c1cccc(S(=O)(=O)N2CCCCCC2)c1,.,80.2,.,54.2,.
O=C1/C(=C/c2cccs2)Cc2ccccc21,/,/,.,/,/
Cc1cccc(C)c1NC(=O)CSc1nnnn1C,.,.,.,.,.
CCOC(=O)c1sc(NC(=O)COC(=O)c2ccco2)nc1C,.,.,.,.,.
CCn1c(SCC(=O)N/N=C/c2ccc(O)c(OC)c2)nc2ccccc21,/,/,.,/,/

# Assay outcomes from PubChem.
